# Measured values: PubChem BioAssay (EPA / NIEHS)
# Active and inactive are the calls of the source. How the source made its calls: active means hit-call score of the fitted dose curve at least 0.9, where 1 is the maximum; inactive means score below 0.9.
# Assay: ATG_GATA_CIS: Attagene CIS-FACTORIAL HepG2 Assay for human GATA Binding Protein (AID 2282944)
# Conditions: HepG2 GATA cis-element reporter, Attagene multiplex mRNA; actives raise or lower the signal
# How it was run: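 Transient MRTU transfection, HepG2, 24 h compound exposure. Total RNA → oligo(dT) RT → PCR → 6-FAM primer extension → HpaI cut → CE. Bidirectional fit vs DMSO.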
row,SMILES,outcome
1,Cc1[nH]cnc1C[C@H]1CCc2c(C)c3ccccc3n2C1=O,inactive
2,CC(C)CCCCCCCOC(=O)CCCCC(=O)OCCCCCCCC(C)C,inactive
3,O=P(OC(CCl)CCl)(OC(CCl)CCl)OC(CCl)CCl,inactive
4,CN(C)c1ccc(Cc2ccc(N(C)C)cc2)cc1,inactive
5,CC(C)=CCCC(C)=CC=O,inactive
6,COC(=O)c1ccccc1O,inactive
7,O=C1CCC(N2C(=O)c3ccccc3C2=O)C(=O)N1 (stereo not drawn),inactive
8,CC(C)CC(C)(O)C#CC(C)(O)CC(C)C (stereo not drawn),inactive
9,CCC(C)(C)C(=O)O[C@H]1C[C@@H](C)C=C2C=C[C@H](C)[C@H](CC[C@@H]3C[C@@H](O)CC(=O)O3)[C@H]21,inactive
10,CC(C)(O)c1coc(S(=O)(=O)NC(=O)Nc2c3c(cc4c2CCC4)CCC3)c1,inactive
11,O=C(OC[C@H]1O[C@@H](OC(=O)c2cc(O)c(O)c(OC(=O)c3cc(O)c(O)c(O)c3)c2)[C@H](OC(=O)c2cc(O)c(O)c(OC(=O)c3cc(O)c(O)c(O)c3)c2)[C@@H](OC(=O)c2cc(O)c(O)c(OC(=O)c3cc(O)c(O)c(O)c3)c2)[C@@H]1OC(=O)c1cc(O)c(O)c(OC(=O)c2cc(O)c(O)c(O)c2)c1)c1cc(O)c(O)c(OC(=O)c2cc(O)c(O)c(O)c2)c1,inactive
12,Cn1cnc([N+](=O)[O-])c1Sc1ncnc2nc[nH]c12,inactive
13,O=C(O)CC(O)C(=O)O (stereo not drawn),inactive
14,CC[C@H](C)C(=O)O[C@H]1C[C@@H](C)C=C2C=C[C@H](C)[C@H](CC[C@@H]3C[C@@H](O)CC(=O)O3)[C@H]21,inactive
15,O=c1n(CC2CO2)c(=O)n(CC2CO2)c(=O)n1CC1CO1 (stereo not drawn),inactive
16,COCCOc1cc2cc(C(=O)NC3CCN(C(C)C)CC3)n(CC(=O)Nc3ccc(Cl)cn3)c2cn1,inactive
17,CC(C)=CCC/C(C)=C/CO,inactive
18,CCOC(=O)CC(CC(=O)OCC)(OC(C)=O)C(=O)OCC,inactive
19,Cc1ccc(C)c(O)c1,inactive
20,CCCCCCCCCCCCCCCO,inactive
21,CC[C@H]1OC(=O)[C@H](C)[C@@H](O[C@H]2C[C@@](C)(OC)[C@@H](O)[C@H](C)O2)[C@H](C)[C@@H](O[C@@H]2O[C@H](C)C[C@H](N(C)C)[C@H]2O)[C@](C)(O)C[C@@H](C)C(=O)[C@H](C)[C@@H](O)[C@]1(C)O,inactive
22,CC(C)CCO,inactive
23,CC(C)CCCCCCOC(=O)c1ccc(C(=O)OCCCCCCC(C)C)c(C(=O)OCCCCCCC(C)C)c1,inactive
24,Cc1c(-c2cccnc2)c2ccccc2n1CCCCC(=O)O,inactive
25,CCCCC(CC)COC(=O)c1ccc(C(=O)OCC(CC)CCCC)cc1 (stereo not drawn),inactive
26,CCCCCCCCO,inactive
27,O=C(O)CCN(C1(C(=O)NO)CCCC1)S(=O)(=O)c1ccc(Oc2ccc(F)cc2)cc1,inactive
28,COc1cccc(-c2ccc(/C=C\CN3CCCCCC3)cc2Cl)c1,inactive
29,CC(C)=CCC/C(C)=C\CO,inactive

# Assay: ATG_GLI_CIS: Attagene CIS-FACTORIAL HepG2 Assay for human Zinc Finger Protein GLI1 (AID 2282945)
# Conditions: HepG2, Attagene cis-factorial reporter mRNA, GLI element; actives raise or lower the signal
# How it was run: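 Bidirectional curve fits relative to DMSO, using reporter mRNA levels from RT-PCR plus capillary electrophoresis. Cells were HepG2 transiently carrying cis-regulated reporter constructs, harvested 24 h after dosing.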
SMILES,outcome,AC50
Cc1[nH]cnc1C[C@H]1CCc2c(C)c3ccccc3n2C1=O,inactive,
CC(C)CCCCCCCOC(=O)CCCCC(=O)OCCCCCCCC(C)C,inactive,
O=P(OC(CCl)CCl)(OC(CCl)CCl)OC(CCl)CCl,,145 µM (active)
CN(C)c1ccc(Cc2ccc(N(C)C)cc2)cc1,inactive,
CC(C)=CCCC(C)=CC=O,inactive,
COC(=O)c1ccccc1O,inactive,
O=C1CCC(N2C(=O)c3ccccc3C2=O)C(=O)N1 (stereo not drawn),inactive,
CC(C)CC(C)(O)C#CC(C)(O)CC(C)C (stereo not drawn),inactive,
CCC(C)(C)C(=O)O[C@H]1C[C@@H](C)C=C2C=C[C@H](C)[C@H](CC[C@@H]3C[C@@H](O)CC(=O)O3)[C@H]21,inactive,
CC(C)(O)c1coc(S(=O)(=O)NC(=O)Nc2c3c(cc4c2CCC4)CCC3)c1,inactive,
O=C(OC[C@H]1O[C@@H](OC(=O)c2cc(O)c(O)c(OC(=O)c3cc(O)c(O)c(O)c3)c2)[C@H](OC(=O)c2cc(O)c(O)c(OC(=O)c3cc(O)c(O)c(O)c3)c2)[C@@H](OC(=O)c2cc(O)c(O)c(OC(=O)c3cc(O)c(O)c(O)c3)c2)[C@@H]1OC(=O)c1cc(O)c(O)c(OC(=O)c2cc(O)c(O)c(O)c2)c1)c1cc(O)c(O)c(OC(=O)c2cc(O)c(O)c(O)c2)c1,inactive,
Cn1cnc([N+](=O)[O-])c1Sc1ncnc2nc[nH]c12,inactive,
O=C(O)CC(O)C(=O)O (stereo not drawn),inactive,
CC[C@H](C)C(=O)O[C@H]1C[C@@H](C)C=C2C=C[C@H](C)[C@H](CC[C@@H]3C[C@@H](O)CC(=O)O3)[C@H]21,inactive,
O=c1n(CC2CO2)c(=O)n(CC2CO2)c(=O)n1CC1CO1 (stereo not drawn),inactive,
COCCOc1cc2cc(C(=O)NC3CCN(C(C)C)CC3)n(CC(=O)Nc3ccc(Cl)cn3)c2cn1,inactive,
CC(C)=CCC/C(C)=C/CO,inactive,
CCOC(=O)CC(CC(=O)OCC)(OC(C)=O)C(=O)OCC,inactive,
Cc1ccc(C)c(O)c1,inactive,
CCCCCCCCCCCCCCCO,inactive,
CC[C@H]1OC(=O)[C@H](C)[C@@H](O[C@H]2C[C@@](C)(OC)[C@@H](O)[C@H](C)O2)[C@H](C)[C@@H](O[C@@H]2O[C@H](C)C[C@H](N(C)C)[C@H]2O)[C@](C)(O)C[C@@H](C)C(=O)[C@H](C)[C@@H](O)[C@]1(C)O,inactive,
CC(C)CCO,inactive,
CC(C)CCCCCCOC(=O)c1ccc(C(=O)OCCCCCCC(C)C)c(C(=O)OCCCCCCC(C)C)c1,inactive,
Cc1c(-c2cccnc2)c2ccccc2n1CCCCC(=O)O,inactive,
CCCCC(CC)COC(=O)c1ccc(C(=O)OCC(CC)CCCC)cc1 (stereo not drawn),inactive,
CCCCCCCCO,inactive,
O=C(O)CCN(C1(C(=O)NO)CCCC1)S(=O)(=O)c1ccc(Oc2ccc(F)cc2)cc1,inactive,
COc1cccc(-c2ccc(/C=C\CN3CCCCCC3)cc2Cl)c1,inactive,
CC(C)=CCC/C(C)=C\CO,inactive,
